According to PubChem BioAssay AID1159580 (chemical genetic matrix, 2015):
Where “and” joins values, the source holds several entries; their conditions need not be identical. Identical values can stand only once. The whole screen tested about 5,500 compounds, of which about 2,000 (36%) were called active. About 18% were inconclusive and are not listed. Rule as the data show it: active = normalized growth mostly below about 0.91 (no sharp cut-off); inconclusive = no clear call, values can overlap the other calls; inactive = mostly above about 0.92. The list shows a part of the results.

Experiment: chemical genetic growth profiling, strain panel (AID 1159580);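 also: tested at 20 µM; growth read once vehicle control cultures reached saturation at 30 °C; 1 = growth at the plate median or of vehicle wells; lower values mean less growth of the strain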
Conditions: S. cerevisiae deletion strains, growth OD

Measured: normalized growth

NCCc1cnc[nH]1
inactive: locus YAL021C, strain ccr4, active compounds read low 1.01 | locus YAL026C, strain drs2, active compounds read low 1.01 | locus YAL030W, strain snc1, active compounds read low 1.01 | locus YAL040C, strain CLN3, active compounds read low 0.978 | locus YBL061C, strain skt5, active compounds read low 1.02 | locus YBR009C, strain hhf1, active compounds read low 1 | locus YBR021W, strain FUR4, active compounds read low 1 | locus YBR023C, strain chs3, active compounds read low 1.02 | locus YBR171W, strain sec66, active compounds read low 1.03 | locus YBR229C, strain ROT2, active compounds read low 1.01 | locus YBR231C, strain swc5, active compounds read low 0.976 | locus YBR279W, strain paf1, active compounds read low 1.02 | locus YCL011C, strain gbp2, active compounds read low 1.03 | locus YCL016C, strain dcc1, active compounds read low 1.01 | locus YCL029C, strain bik1, active compounds read low 1.01 | locus YCL061C, strain MRC1, active compounds read low 1.02 | locus YCL069W, strain vba3, active compounds read low 1.01 | locus YCR088W, strain abp1, active compounds read low 1.01 | locus YDL005C, strain med2, active compounds read low 1.02 | locus YDL035C, strain GPR1, active compounds read low 0.988 | locus YDL040C, strain nat1, active compounds read low 1.02 | locus YDL074C, strain BRE1, active compounds read low 1 | locus YDL101C, strain DUN1, active compounds read low 1.01 | locus YDL185W, strain tfp1, active compounds read low 1.02 | locus YDL192W, strain arf1, active compounds read low 1.03 | locus YDR001C, strain nth1, active compounds read low 1.01 | locus YDR069C, strain doa4, active compounds read low 0.993 | locus YDR101C, strain arx1, active compounds read low 0.997 | locus YDR137W, strain rgp1, active compounds read low 1.03 | locus YDR159W, strain sac3, active compounds read low 0.995 | locus YDR162C, strain NBP2, active compounds read low 0.998 | locus YDR195W, strain ref2 0.994 | locus YDR297W, strain sur2, active compounds read low 1.04 | locus YDR318W, strain mcm21, active compounds read low 1.02 | locus YDR334W, strain swr1, active compounds read low 1.02 | locus YDR335W, strain msn5, active compounds read low 1.02 | locus YDR363W, strain ESC2, active compounds read low 0.998 | locus YDR388W, active compounds read low 1.01 | locus YDR392W, strain spt3, active compounds read low 1 | locus YDR502C, strain sam2, active compounds read low 1.01 | locus YEL003W, strain gim4, active compounds read low 1.03 | locus YEL037C, strain rad23, active compounds read low 1.02 | locus YEL061C, strain CIN8 (second series), active compounds read low 1.02 | locus YEL061C, strain CIN8, active compounds read low 0.995 | locus YER002W, strain NOP16, active compounds read low 0.994 | locus YER015W, strain faa2, active compounds read low 1.01 | locus YER016W, strain bim1, active compounds read low 1 | locus YER110C, active compounds read low 1.02 | locus YER111C, strain swi4, active compounds read low 1.02 | locus YER155C, strain BEM2 (second series), active compounds read low 1.03 | locus YER155C, strain BEM2, active compounds read low 1.01 | locus YER167W, strain BCK2, active compounds read low 0.989 | locus YFR010W, strain ubp6, active compounds read low 1.01 | locus YGL078C, strain dbp3, active compounds read low 1.02 | locus YGL086W, strain mad1, active compounds read low 1 | locus YGL167C, strain pmr1, active compounds read low 1.01 | locus YGL173C, strain kem1, active compounds read low 1 | locus YGL227W, strain vid30, active compounds read low 1.01 | locus YGL240W, strain doc1, active compounds read low 1.01 | locus YGL248W, strain PDE1, active compounds read low 1.01 | locus YGL253W, strain hxk2, active compounds read low 1.01 | locus YGR078C, strain PAC10, active compounds read low 1 and 0.997 | locus YGR135W, strain pre9, active compounds read low 1.02 | locus YGR252W, strain gcn5, active compounds read low 1.04 | locus YHR013C, strain ard1, active compounds read low 1.06 | locus YHR027C, strain rpn1, active compounds read low 1.01 | locus YHR030C, strain SLT2, active compounds read low 0.985 and 1 | locus YHR079C, strain IRE1 (second series), active compounds read low 1.01 | locus YHR079C, strain IRE1, active compounds read low 1.03 | locus YHR094C, strain hxt1, active compounds read low 1.01 | locus YHR129C, strain ARP1, active compounds read low 1.01 | locus YHR142W, strain chs7, active compounds read low 1.01 | locus YHR200W, strain rpn10, active compounds read low 1.02 | locus YIL066C, strain RNR3, active compounds read low 1.01 | locus YIL073C, strain SPO22, active compounds read low 1.03 | locus YIL125W, strain kgd1, active compounds read low 1.02 | locus YIR030C, strain dcg1, active compounds read low 1.01 | locus YJL092W, strain hpr5, active compounds read low 1.02 | locus YJL095W, strain BCK1 (second series), active compounds read low 1.02 | locus YJL095W, strain BCK1, active compounds read low 1.01 and 0.999 | locus YJL115W, strain asf1, active compounds read low 1.02 | locus YJL129C, strain trk1, active compounds read low 1.03 | locus YJL134W, strain LCB3, active compounds read low 0.995 | locus YJL154C, strain vps35, active compounds read low 1.03 | locus YJL164C, strain tpk1, active compounds read low 1.02 | locus YJL166W, strain qcr8, active compounds read low 1.03 | locus YJL168C, strain set2, active compounds read low 1.01 | locus YJL187C, strain SWE1 (second series), active compounds read low 1 | locus YJL187C, strain SWE1, active compounds read low 1.01 | locus YJR043C, strain POL32, active compounds read low 1
